About 7,200 (1.8%) of roughly 410,000 compounds were called active. Entries that show only a call come without a potency. About 7% were inconclusive and are not listed. Calls come from the whole dose curve; as a rule, active = well fitted activation curve with a large enough effect; inconclusive = small, poorly fitted or top-dose-only effect, or another doubt; inactive = no such curve, though single readings can be large or run the other way. Many of the other results were omitted from the sample, so actives are more common in it than they were.
assay: qHTS of TDP-43 Inhibitors; settings: TDP-43 expressing yeast growth rescue, BacTiter-Glo, 24 h; series mostly up to 46.1 µM; note: nearly all actives have a fitted effect of over 50% in size
Summary of the method: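 In this qHTS, compounds that restore growth of yeast expressing TDP-43 appear as activators. Cells (OD600=0.02, galactose medium, raffinose-pregrown) are incubated with compound 24 hr at 30 deg C and growth is quantified by BacTiter-Glo.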
Potency is the fitted concentration of half-maximal effect.

SMILES | Potency
O=C(NCCc1ccccc1)C(=O)NCC(c1ccco1)S(=O)(=O)c1ccccc1 (stereo not drawn) | inactive
Clc1cccc(Cc2c(-c3cccc(Cl)c3)nc3ccc(Cl)cn23)c1 | 12.6 µM (active)
COc1ccc2c(Sc3ccc(C)cc3)c(C(=O)NC(C)c3ccccc3)[nH]c2c1 (stereo not drawn) | inactive
CCOC(=O)Cc1csc(SCC(=O)Nc2ccc(C)cc2F)n1 | inactive
CCCn1c2ccccc2c2cnn(CC(=O)N(C)c3ccccc3CC)c(=O)c21 | 28.2 µM (active)
COc1ccc2oc(C(=O)NCc3ccco3)c(C)c2c1 | 12.6 µM (active)
CCCC(=O)Nc1cc2nn(-c3ccccc3)nc2cc1C | inactive
COC(=O)c1c(NC(=O)C(C)Oc2ccc(Cl)c(C)c2)sc(C)c1C (stereo not drawn) | inactive
CCOc1ccc(C(=O)Nc2ccc3nc4c(c(Nc5ccccc5OC)c3c2)CCCC4)cc1 | inactive
COc1cc(OC)c(NC(=O)c2nc(-c3ccncc3)no2)cc1Cl | inactive
Clc1cccc(-n2ncc3c(NCCc4ccccc4)ncnc32)c1 | inactive
COC(=O)c1scc(-c2ccc(C)cc2)c1S(=O)(=O)Nc1cc(Cl)c(OC)cc1OC | inactive
Cc1cccc(-n2c(C)cc(/C=N/NC(N)=S)c2C)c1 | 35.5 µM (active)
COc1ccc(-c2nn(CC(=O)Nc3ccccc3F)c3c2cnc2ccc(F)cc23)cc1 | inactive
COC[C@@H]1NS(=O)(=O)c2ccc(Br)cc2O[C@H]1c1ccccc1 | inactive
COc1cccc(C(=O)NC(=O)Nc2ccc(-c3cc(C(F)(F)F)nn3-c3ccccc3)cc2)c1 | inactive
CC(C)Cc1ccc(-c2cc3nc(NCc4cccc(Cl)c4)ccn3n2)cc1 | inactive
CSc1cccc(NC(=S)N(Cc2ccccc2)Cc2ccccn2)c1 | 20 µM (active)
CCCCc1c(-c2ccc(Br)cc2)ncn1CCc1ccccc1OC | inactive
Cc1ccccc1OCc1nc2c3cnn(-c4ccccc4F)c3ncn2n1 | inactive
O=C(Nc1nc2c(s1)CCCC2)c1ccccc1F | inactive
CC1CCN(C(=O)CN(c2ccc(Oc3ccccc3)cc2)S(C)(=O)=O)CC1 | 12.6 µM (active)
COc1ccccc1CNC(=O)NCc1noc2ccc(C)cc12 | inactive
Cc1cccc(C2CC(=O)Oc3c2c(=O)n(C)c2ccccc32)c1 (stereo not drawn) | inactive
OCc1cnc(SCc2ccc(F)cc2)n1Cc1ccc(F)cc1 | inactive
O=C1CC(c2cccc(Cl)c2)CC(O)=C1C=Nc1ccccc1 (stereo not drawn) | inactive
CCOC(=O)c1c(C)oc2ccc(N(C(=O)c3ccncc3)S(=O)(=O)c3ccc(CC)cc3)cc12 | inactive
Cc1cccc(OCCSc2nc3ccccc3n2CC(=O)N2CCCCC2)c1C | 35.5 µM (active)
